We go through 5 molecules from PubChem BioAssay.

Test [1] is described as follows: blockers of polyQ-driven CASP3 activation – cell-based (AID 1583). Particulars: polyglutamine-induced caspase-3 activation, cell assay; stronger effect = higher value;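 tested at 10 µM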.
Test [2] is described as follows: yeast 75Q aggregation reduction – 75Q-TubU reporter (AID 1593). Particulars: Yeast 75Q polyglutamine aggregation reporter.
A short description of test [3]: restoration of touch response, mutant HTT neurons – whole organism, C. elegans mechanosensory neurons, N-terminal huntingtin (AID 1599). As to conditions: C. elegans polyQ-huntingtin mechanosensory neurons, stronger effect = higher value.
A short description of test [4]: blockers of cytochrome c efflux from mitochondria – biochemical, purified mitochondria (AID 1603).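 Further: mouse liver mitochondria challenged with calcium chloride; signal normalized to the plate average as 100%.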 As to conditions: stronger effect = lower value.
The nature of test [5]: polyglutamine aggregate formation blockers (AID 1604). As to conditions: polyglutamine-induced protein aggregation inhibition assay; stronger effect = higher value; tested at 2.5 µM.
Test [6] is described as follows: glutamate transport activators, MN-1 cells, MN-1 cell line (AID 1612).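 Further: tested at 1 µM final; 0% = mean of DMSO vehicle wells on each plate; positive means more glutamate uptake than control and negative means less.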 Particulars: MN-1 motor neuron cells, stronger effect = higher value.
Test [7] can be described thus: 75Q-TubH aggregate inhibition, S. cerevisiae, yeast (AID 1616). Particulars: S. cerevisiae 75Q-TubH polyglutamine aggregation suppression; stronger effect = higher value.
Test [8] has as its system Hepatitis C virus NS3 helicase. Description: blockers of NS3h binding to DNA – biochemical, fluorescence polarization, NIH Clinical Collection, primary screen (AID 743270; call rule not given here). Particulars: NS3 helicase binding to Cy5-dT15 DNA, stronger effect = higher value, concentration not given here. For orientation: In fluorescence polarisation assays a small probe gives low polarisation when free and higher when bound to something large.

For test [9], the target named is Single-stranded DNA-binding protein (Escherichia coli (strain K12)) (UniProt P0AGE0). The test is described as follows: SSB-ssDNA binding inhibitors – biochemical, fluorescence polarization, NIH Clinical Collection, counter-screen for HCV NS3 helicase inhibitor project (AID 743271; in the data active means inhibition above about 28%). Particulars: E. coli SSB-DNA binding, stronger effect = higher value, concentration not given here.

Test [10] can be described thus: compounds distorting NS3 helicase fluorescence signal – biochemical, NIH Clinical Collection, artefact control for HCV NS3 helicase inhibitor project (AID 743272; call rule not given here;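 further: HCV NS3 helicase with a Cy5 labelled single stranded DNA probe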). As to conditions: fluorescence interference counterscreen, HCV NS3 helicase assay; stronger effect = lower value. (In general: Counterscreens check selectivity or assay interference.)
The test system of test [11] is F380Y. Description: BK channel mutant inhibitors and activators – cell-based, U2OS BacMam, thallium flux, beta subunits, selectivity assay, profiling panel (AID 1259406).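 Further: initial slope of Thallos dye fluorescence rise after thallium is added; log ratio against the mean of 0.3% DMSO vehicle wells on the same plate.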 Particulars: U2OS BacMam BK variants, at 30 µM.
The test system of test [12] is F380Y/beta2Delta. The test is described as above. Particulars: U2OS BacMam BK variants, at 30 µM.
The target in test [13] is Calcium-activated potassium channel subunit alpha-1 (Homo sapiens) + Leucine-rich repeat-containing protein 26 (Homo sapiens) (UniProt Q12791+Q2I0M4). The test is described as above. As to conditions: U2OS BacMam BK variants, F380Y/Slo1WT/gamma1, at 30 µM.
Chain of Calcium-activated potassium channel subunit alpha-1 (Homo sapiens) + Leucine-rich repeat-containing protein 26 (Homo sapiens) (Q2I0M4 whole entry, looked up, one chain of several): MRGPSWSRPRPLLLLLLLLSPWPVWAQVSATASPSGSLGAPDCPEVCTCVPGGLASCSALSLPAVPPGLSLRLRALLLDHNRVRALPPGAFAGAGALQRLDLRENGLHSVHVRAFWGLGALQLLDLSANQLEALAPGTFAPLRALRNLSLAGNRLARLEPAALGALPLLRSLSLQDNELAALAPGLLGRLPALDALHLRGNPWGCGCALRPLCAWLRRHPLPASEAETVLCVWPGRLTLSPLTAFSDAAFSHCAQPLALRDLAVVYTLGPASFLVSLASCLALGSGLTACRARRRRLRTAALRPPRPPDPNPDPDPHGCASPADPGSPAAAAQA
For test [14], the system named is R275C. The description is as above. As to conditions: U2OS BacMam BK variants, at 30 µM.
Test [15] concerns R275C/beta1. Described as above. As to conditions: U2OS BacMam BK variants, at 30 µM.
Test [16] relates to R275C/beta2Delta. The description is as above. Particulars: U2OS BacMam BK variants, at 30 µM.
The nature of test [17]: compounds altering circadian rhythm period length – cell-based, LOPAC library, luminescence reporter (AID 2774; call rule not given here;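 further: values are relative to mean of DMSO wells on each plate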). Particulars: circadian reporter cells, at 7 µM, actives lie on both sides.
In test [18] the test system is Hepatitis C virus NS3 helicase. Description: blockers of NS3h binding to ssDNA – biochemical, fluorescence polarization, LOPAC1280 library, primary screen (AID 687035; in the data active means inhibition above about 37%). As to conditions: Purified HCV NS3 helicase, Cy5-dT15 ssDNA binding fluorescence polarization; stronger effect = higher value; concentration not given here.
A short description of test [19]: compounds altering Cy5-DNA-NS3h complex signal – biochemical, LOPAC1280, artefact control for HCV NS3 helicase inhibitor project (AID 687037; call rule not given here). Particulars: Cy5-DNA-NS3h complex fluorescence interference counterscreen.
Test [20] can be described thus: blockers of cellular phospholipid synthesis – cell-based, LOPAC library, screen 4, primary screen (AID 1347384; call rule not given here). As to conditions: animal cells, phospholipid biosynthesis inhibition screen; at 10 µM.

As usually defined, the inhibition is the relative decrease from the control value, in per cent.

The structures appear in SMILES notation. For some assays here: Results with a measured potency or affinity are listed apart. Calls of active or inactive are those of the source.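 How the source made its calls, unless noted: active means thallium flux through the channel raised or lowered by more than 3 SD from vehicle-only wells, actives on both sides; inactive means the rest.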

With `Cc1cc(NS(=O)(=O)c2ccc(N)cc2)no1`, the inhibition in test [1] was 23.4%; in test [8], 0.45% (inactive); in [9] it was -0.48% (inactive). This molecule returned a score in test [2] of 1.35. Also, the rescue above control in test [3] was -4.83. For the same molecule, the cytochrome c release ratio in test [4] came to 0.69. The inhibition of aggregation in [5] was 58.6%. Moreover, the glutamate uptake change in test [6] stood at 12.1%. Besides, the aggregation suppression score in [7] is 1.36. In test [10], the fluorescence ratio is 1 (inactive). The log fold change Tl+ flux in test [11] is -0.0179 (inactive); in test [12], 0.0172 (inactive); in [13], -0.00437 (inactive); in test [14], 0.00714 (inactive); in test [15], 0.00387 (inactive); in [16], -0.00735 (inactive).

Take `COc1cc(Cc2cnc(N)nc2N)cc(OC)c1OC`: the inhibition in test [1] was -19.7%; in [18], 1% (inactive); in [8], -3.18% (inactive); in test [9], 0.29% (inactive). This molecule also displayed a score in test [2] of 1.11. This molecule had a rescue above control in test [3] of 11.6. Further, the cytochrome c release ratio in [4] came to 0.82. In addition, the inhibition of aggregation in test [5] is 83.3%. Also, in test [6], the glutamate uptake change was -5.77%. In [7], this molecule showed an aggregation suppression score of 1.24. The period change in test [17] was 0.055 h (inactive). Also, in test [19], the fluorescence ratio (interference) is 1 (inactive). For the same molecule, the fluorescence ratio in [10] is 0.95 (inactive). The molecule was called inactive in test [20]. In addition, the log fold change Tl+ flux in [11] was 0.00407 (inactive); in test [12], -0.0235 (inactive); in test [13], -0.00393 (inactive); in [14], 0.00151 (inactive); in [15], -0.051 (inactive); in test [16], -0.0321 (inactive).

`Oc1ccc(O)cc1`: in [17], the period change is -0.06 h (inactive). The inhibition in test [18] was 0% (inactive). Besides, the fluorescence ratio (interference) in test [19] was 1.1 (inactive). Also, the molecule was classed as inactive in test [20].

`CC(C)NCC(O)COc1cccc2[nH]ccc12` (stereo not given): the inhibition was -39.9% in test [1], -5% (inactive) in test [18], -5.91% (inactive) in test [8] and 2.57% (inactive) in test [9]. In test [2], this molecule registered a score of 1.28. In [3], this molecule returned a rescue above control of 3.36. In test [4], the cytochrome c release ratio was found to be 0.95. In test [5], this molecule yielded an inhibition of aggregation of 83.3%. In test [6], the glutamate uptake change was found to be 11.9%. For the same molecule, in test [7], the aggregation suppression score amounted to 1.28. For the same molecule, the period change in test [17] is 0.015 h (inactive). In addition, the fluorescence ratio (interference) in [19] was 1 (inactive). The fluorescence ratio in test [10] is 0.9 (inactive). Further, in test [20], the result was inactive. The log fold change Tl+ flux is -0.0071 (inactive) in test [11]; 0.0139 (inactive) in [12]; 0.0267 (inactive) in test [13]; 0.00949 (inactive) in [14]; 0.00683 (inactive) in test [15]; -0.0133 (inactive) in [16].

Regarding `CNCCCN1c2ccccc2CCc2ccccc21`, the inhibition was -34.3% in [1], -1% (inactive) in [18], -2.27% (inactive) in test [8] and -2% (inactive) in test [9]. The same molecule showed a score in test [2] of 1.37. Further, the rescue above control in test [3] was -15.4. Besides, in test [4], the cytochrome c release ratio was 1.05. For the same molecule, the inhibition of aggregation in [5] stood at 7.32%. In addition, the glutamate uptake change in [6] is 12.7%. This molecule registered an aggregation suppression score in [7] of 1.18. The period change in [17] was -0.04 h (inactive). The fluorescence ratio (interference) in [19] is 1 (inactive). In addition, the fluorescence ratio in test [10] is 1.02 (inactive). Also, in [20], the result was inactive. Besides, the log fold change Tl+ flux in test [11] is 0.121 (active); in test [12], 0.152 (active); in [13], 0.148 (active); in [14], 0.0168 (inactive); in test [15], 0.17 (active); in test [16] it was 0.152 (active).
